This is a sample that favours compounds with a hit; in the whole collection about 6.6% have one here.
SW480 rereplic: DNA re-replication induction in SW480 cells. Potency, µM (doses to about 46.1 µM), for the others: top-dose re-replication activation, actives largely listed as activators. 1.8% of 340,000 active. SW480 DNA re-replication, Hoechst DNA content imaging, 48 h; further: % of control where 0% means no effect; nearly all actives have a fitted effect of over 55% in size
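Treated cells incubate 48 hr (37 C, 5% CO2), are stained 40 min with Hoechst, and nuclear fluorescence is enumerated; a rise in nuclei with high DNA signal marks re-replication.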
TSG101-PTAP inh: blocks PTAP/TSG101 interaction to inhibit HIV-1 budding; Q99816; Fluorescence polarization, FITC-PTAP peptide / Tsg101 binding; Potency, µM (titrated, usually from 115 µM), inactives show top-dose activity change, negative = inhibition, hits mostly inhibitors; 340,000 tested, under 10 active; AID 493005; active means well fitted inhibition curve with a large enough effect in the main read-out, with a control signal flat, not every such curve was filed as active; inconclusive means small, poorly fitted or top-dose-only effect, or effect the other way, or a change in a side signal; inactive means no such curve, though single readings can be large or run the other way; further: % of control where 0% means no effect
Target sequence (Q99816 whole entry, looked up): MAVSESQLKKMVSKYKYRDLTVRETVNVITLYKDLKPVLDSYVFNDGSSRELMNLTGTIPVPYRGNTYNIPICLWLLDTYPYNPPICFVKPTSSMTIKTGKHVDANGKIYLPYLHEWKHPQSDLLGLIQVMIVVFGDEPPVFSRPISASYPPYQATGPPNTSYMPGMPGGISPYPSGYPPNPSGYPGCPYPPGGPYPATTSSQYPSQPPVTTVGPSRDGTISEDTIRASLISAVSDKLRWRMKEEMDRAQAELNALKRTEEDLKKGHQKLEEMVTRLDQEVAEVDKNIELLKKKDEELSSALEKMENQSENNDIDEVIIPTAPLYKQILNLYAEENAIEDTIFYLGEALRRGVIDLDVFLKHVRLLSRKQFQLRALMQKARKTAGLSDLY
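Compounds were pin-transferred onto Tsg101 binding domain (10 uM final) in HEPES pH 7.5 buffer, then FITC-PTAP peptide was added at 50 nM final. After 20 min at RT, polarization reported peptide displacement across a qHTS concentration series.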
KB-3-1 cytotox: kills parental KB-3-1 adenocarcinoma cells. KB-3-1 viability, CellTiter-Glo ATP luminescence, 72 h. Potency, µM (doses to about 46.1 µM), most hits filed as cytotoxic. 1.4% of 400,000 active. AID 1347075; further: on the % scale 0 is the no-effect control and ±100 the full control effect; nearly all actives have a fitted effect of over 60% in size
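Using CellTiter-Glo luminescence, growth of non-resistant KB-3-1 adenocarcinoma cells is assessed 72 h after pin-tool compound addition at 37 °C. Normalized responses across the concentration series yield fitted curves.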
RGS4 inh: blocks human RGS4-accelerated GTP hydrolysis. P49798. Transcreener GDP fluorescence polarization, RGS4-accelerated GTP hydrolysis. Potency, µM (series often up to 114 µM), without a hit: at the highest dose activity change, negative = inhibition, hits mostly inhibitors. 0.039% of 390,000 active. AID 504845; further: on the % scale 0 is the no-effect control and ±100 the full control effect; nearly all actives have a fitted effect of over 75% in size
Target sequence (P49798 whole entry, looked up): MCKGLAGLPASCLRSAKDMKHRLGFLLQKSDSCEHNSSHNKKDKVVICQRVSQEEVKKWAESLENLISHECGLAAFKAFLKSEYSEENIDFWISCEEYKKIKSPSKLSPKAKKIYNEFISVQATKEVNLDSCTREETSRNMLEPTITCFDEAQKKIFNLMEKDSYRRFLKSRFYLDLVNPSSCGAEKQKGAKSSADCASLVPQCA
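MLSMR compounds (23 nl, pin-transferred) preincubated 10 min at room temperature with a 500nM (2x) first reagent, then RGS4 at 900nM (2x) plus Transcreener GDP mix added; fluorescence polarization (620/688 nm) read before and after 90 min at 30 °C.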
KB-V1 cytotox: KB-V1 MDR subline cytotoxicity; KB-V1 MDR cells viability, CellTiter-Glo, 72 h; Potency, µM (series often up to 46.1 µM), hits mostly cytotoxic; 3.4% of 400,000 active; further: on the % scale 0 is the no-effect control and ±100 the full control effect; nearly all actives have a fitted effect of over 60% in size
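KB-V1 cells (P-gp-expressing MDR subline of KB-3-1) in phenol-red-free DMEM with 10% FBS were exposed to library compounds over a concentration series for 72 h at 37 degrees C. Viability read by CellTiter-Glo luminescence; concentration-effect curves fitted after normalization.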
MCF10A rerep: DNA re-replication induction in MCF 10a cells; MCF 10A DNA re-replication, Hoechst nuclear intensity, 48 h; Potency, µM (doses to about 46.1 µM), for inactives: at the highest dose activity, positive = re-replication, actives largely listed as activators; 2.9% of 350,000 active; further: % of control where 0% means no effect; nearly all actives have a fitted effect of over 50% in size
Active calls of the source: *; i = inactive; ? = inconclusive; nt = no result given; [ ] = remark or other dose. Unless noted, the call rests on the fitted dose curve; in most records, active means well fitted curve in the direction sought with a large enough effect; inconclusive means small, poorly fitted or top-dose-only effect, or another doubt; inactive means no such curve, though single readings can be large; an effect the other way counts as inactive or inconclusive. Potency means the concentration at half of the fitted maximal effect.

SMILES	SW480 rereplic	TSG101-PTAP inh	KB-3-1 cytotox	RGS4 inh	KB-V1 cytotox	MCF10A rerep
O=C(N/N=C/c1ccccc1)c1c(O)c2ccccc2[nH]c1=O	-5%	-1%	23µM*	9%	?	10%
Cc1ccc(-n2c(=O)c3oc4ccccc4c3n(Cc3ccccc3)c2=O)cc1C	nt	nt	i	-19%	i	nt
Cc1nn(CCCC(=O)NCc2cccc(Cl)c2)c(=O)c2c1sc1ccccc12	nt	nt	nt	4%	nt	nt
COc1ccc(-c2cn3cccnc3n2)cc1NC(=O)c1cc(C)cc(C)c1	nt	nt	nt	-42%	nt	nt
Cc1cc(C)c2nc(NCCCNC(=S)NCCCN(C)C)c(C#N)cc2c1	12µM*	1%	?	11%	i	18µM*
O=S(=O)(Nc1nc2ccccc2[nH]1)c1ccc(Cl)cc1	-7%	-1%	i	-5%	?	0%
Cc1[nH]n(-c2ccccc2)c(=O)c1C=Nc1cccc2cccnc12	?	-5%	?	-12%	18µM*	9%
Nc1nc2c(nnn2C2CC(O)C(CO)O2)c(=O)[nH]1 (configuration not stated)	nt	nt	2.3µM*	nt	1.3µM*	nt
CCOC(=O)c1nn(-c2ccc(Br)cc2)cc1C(=O)c1cccc2ccccc12	?	-4%	?	-5%	12µM*	?
Cc1sc2c(c1C)c(=O)n(-c1ccccc1)c(=O)n2CC(=O)c1ccc(Cl)cc1	nt	nt	i	25%	i	nt
COC(=O)c1cccc(S(=O)(=O)N2CCC(NC(=O)NC34CC5CC(CC(C5)C3)C4)CC2)c1	6%	-4%	i	-1%	12µM*	-4%
CCOc1cccc(C2C=C(c3ccc4c(c3)OCO4)NC(c3cccc(Br)c3)N2)c1O (configuration not stated)	nt	nt	?	-26%	?	nt
Cc1ccccc1-n1c(SCC(=O)Nc2ccc3c(c2)OCO3)nnc1-c1ccccn1	?	-5%	?	-50%	2.1µM*	21%
COc1ccc(-c2ccc([C@H]3[C@@H]4C=CCC[C@@]4(C)C(=O)N3Cc3ccccc3)c(F)c2)cc1	0%	-3%	?	7%	7.3µM*	?
NC(=O)c1ccc2nc(-c3ccc(Oc4ccc(Cl)cc4)cc3)[nH]c2c1	nt	nt	i	nt	i	nt
CCN(CC)c1ccc2nc3ccc(N)cc3[n+](-c3ccccc3)c2c1	?	-19%	0.73µM*	?	?	?
CCOC(=O)c1c(C)oc2ccc(N(C(C)=O)S(=O)(=O)c3c(C)cc(C)cc3C)cc12	nt	nt	23µM*	-1%	4.1µM*	nt
O=C1/C(=C\c2ccc(O)c(O)c2)SC(=S)N1Cc1ccccc1	?	9%	?	-44%	?	12%
Cc1cc(/C=C2\C(=N)N3N=C(c4ccco4)SC3=NC2=O)c(C)n1Cc1ccccc1	-1%	6%	?	-33%	i	21µM*
CCc1ccccc1NC(=O)c1cccc(N2C(=O)C3C4CCC(C4)C3C2=O)c1 (configuration not stated)	-4%	-6%	i	0%	i	3%
CC1=C(C(=O)OC2CCCC2)C(c2ccccc2Cl)CC(=O)N1 (configuration not stated)	nt	nt	nt	-14%	nt	nt
CC1CC(C)CN(c2oc(-c3ccco3)nc2C#N)C1 (configuration not stated)	1%	1%	i	14%	21µM*	?
COc1ccc(NC(=O)C2CCCN(S(=O)(=O)c3ccc4c(c3)CCCC(=O)N4)C2)cc1OC (configuration not stated)	nt	nt	?	-8%	i	nt
C=CCN1C(=O)/C(=C/c2ccc(OC)cc2)S/C1=N/c1nccs1	1%	1%	i	2%	i	16%
COc1ccc(Br)cc1C(=O)Nc1ccc(NC(=O)c2ccco2)cc1	-4%	-3%	i	-35%	i	?
SMILES	SW480 rereplic	TSG101-PTAP inh	KB-3-1 cytotox	RGS4 inh	KB-V1 cytotox	MCF10A rerep
Nc1c(C(=O)Nc2ccccc2)nnn1Cc1ccc(F)cc1Cl	nt	nt	nt	-5%	nt	nt
CC(=O)Nc1ccc(S(=O)(=O)N(C)C2CCN(C)CC2)cc1	-4%	0%	i	-3%	i	3%
CCC(CCNC(=O)c1ccccc1)(CCNC(=O)c1ccccc1)[N+](=O)[O-]	-3%	-1%	i	-37%	21µM*	2%
NC(=O)[C@H]1CC2(CC(c3cccc(NC(=O)COc4ccc(Cl)cc4)c3)=NO2)CN1C(=O)c1ccccc1C(=O)c1ccccc1 (some centres not stated)	2%	nt	21µM*	-6%	i	?
O=C(/C=C/c1ccccc1)Nc1nc(-c2cccs2)ns1	nt	nt	nt	1%	nt	nt
Cc1ccc2[nH]c(=O)c(CN(C(=O)c3cccs3)c3ccccc3)cc2c1	0%	-2%	?	-32%	3.3µM*	15%
Cc1ccc(N=Cc2cccc(O)c2O)c(C)c1	nt	nt	i	-87%	i	nt
COc1ccc(OC)c(CNC(=O)c2nn(-c3ccc(OC)c(Cl)c3)c(=O)c3c2c2ccccc2n3C)c1	nt	nt	i	-16%	i	nt
CCC(=O)N1c2ccccc2CC1C(=O)NCc1cc(Br)ccc1OC (configuration not stated)	nt	nt	i	-32%	i	nt
CCc1nnc(SCc2nc(-c3ccccc3Cl)oc2C)c2cc3sc(C)cc3n12	nt	nt	nt	-2%	nt	nt
CC(C)C(=O)N(Cc1cc2ccccc2[nH]c1=O)C(C)C	-9%	-9%	i	-20%	16µM*	-6%
CC(C)NC(=O)C1(C#N)C=C1c1ccccc1 (configuration not stated)	nt	nt	8.2µM*	nt	?	nt
Cc1ccccc1Cn1c(CN2CCc3ccccc3C2)nc2c1c(=O)n(C)c(=O)n2C	2%	-7%	i	-9%	23µM*	15%
CCCCN(c1ccccc1)S(=O)(=O)c1cccc(C(=O)Nc2c(C)n(C)n(-c3ccccc3)c2=O)c1	-6%	-2%	26µM*	?	2.6µM*	?
CS(=O)(=O)N1N=C(c2ccccc2)CC1c1ccc2nccnc2c1 (configuration not stated)	-1%	0%	i	-18%	21µM*	?
O=C(NC1CCCCC1)c1c(O)nc2sccn2c1=O	-554%	-3%	?	-3%	?	8%
CCC1Sc2ccccc2N(CC(=O)NCc2ccc(C)cc2)C1=O (configuration not stated)	nt	nt	nt	7%	nt	nt
COc1cccc(OCc2nc3ccccc3n2CCOc2ccc(C)cc2)c1	nt	nt	i	-6%	i	nt
CCOC(=O)c1sc(Nc2nc3c(OC)cccc3s2)cc1C	?	-1%	i	8%	?	23µM*

Compound activity (PubChem BioAssay)
